The source made the active and inactive calls. Unless noted, how the calls were made is not given here.

Assay [1] relates to XIP peptide (Xip251-270) binding. Nature of the assay: XIP fragment 251-270 binding compounds – biochemical, small-molecule microarray, fluorescence 635/667 nm, 0.1 µg/mL protein, primary screen (AID 1182). The note with it: fluorescent protein binding, 635 nm, higher = more signal, called active from +8 up or from −8 down.
Another assay has as its system XIP peptide (Xip251-270). Nature of the assay: compounds binding XIP fragment 251-270 – biochemical, small-molecule microarray, fluorescence 635/667 nm, 0.5 µg/mL protein, primary screen (AID 1183). Particulars: fluorescence 635 nm, higher = more signal.
Assay [2] can be described thus: blood-stage malaria parasite viability loss – strain 3D7, DAPI fluorescence, 100 nL, primary screen (AID 1184).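 Further: parasites grown inside human red blood cells in medium with human serum.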 The note with it: P. falciparum 3D7 growth, 3 d, higher = more signal.
Assay [3] deals with Homeobox protein Hox-A13 (Mus musculus) (UniProt Q62424). Description: disruptors of Hoxa13 oligonucleotide interaction – biochemical, fluorescence polarization, labeled oligonucleotide, primary screen (AID 1185). The note with it: Hoxa13:DNA binding, 15 min, higher = more signal, called active from +8 up or from −8 down.
Chain of Homeobox protein Hox-A13 (Mus musculus) (Q62424 whole entry, looked up): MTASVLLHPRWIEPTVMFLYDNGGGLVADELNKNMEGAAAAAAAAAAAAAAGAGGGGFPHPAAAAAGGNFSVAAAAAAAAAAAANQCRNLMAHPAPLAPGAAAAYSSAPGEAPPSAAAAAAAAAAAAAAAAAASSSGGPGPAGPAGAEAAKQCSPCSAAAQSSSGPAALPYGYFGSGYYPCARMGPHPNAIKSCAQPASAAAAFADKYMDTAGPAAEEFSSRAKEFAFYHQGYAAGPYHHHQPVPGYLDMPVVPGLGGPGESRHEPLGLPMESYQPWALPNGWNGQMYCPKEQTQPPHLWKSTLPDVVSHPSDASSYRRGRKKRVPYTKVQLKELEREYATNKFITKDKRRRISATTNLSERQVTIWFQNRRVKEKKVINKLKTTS
Assay [4] in a line: blockers of DNA damage checkpoint Chk1 activation – imaging, HeLa, hydroxyurea, phospho-Chk1 antibody, percent positive cells, primary screen (AID 1186). The note with it: hydroxyurea-induced phospho-Chk1 immunofluorescence imaging, higher = more signal.
Assay [5] in a line: blockers of DNA damage checkpoint Chk1 activation – imaging, HeLa, hydroxyurea, phospho-Chk1 nuclear intensity, primary screen (AID 1187). The note with it: hydroxyurea-induced phospho-Chk1 immunofluorescence imaging, higher = more signal.

Take `COc1ccc(CCNC(=O)[C@@]2(C)c3ccccc3C(=O)N(Cc3cc(C(F)(F)F)cc(C(F)(F)F)c3)[C@H]2c2ccc(CO)cc2)cc1`: the composite z-score is 0.517 (inactive) in assay [1] and 0.702 in the assay with XIP peptide (Xip251-270). For the same compound, the z-score in assay [2] is -1.88; in assay [3], -2.88 (inactive); in assay [4], -0.0741 (inactive); in assay [5], 0.364 (inactive).

In the case of `CC(C)C(=C=CC[C@@H](O)c1cccc(OCCO)c1)CCO`, the composite z-score was 0.202 (inactive) in assay [1] and 0.42 in the assay with XIP peptide (Xip251-270). Also, the z-score in assay [2] was -0.115; in assay [3] it was -1.53 (inactive); in assay [4], -0.19 (inactive); in assay [5] it was 0.247 (inactive).

For the compound `CCC(CC)C(O)C1C=CC2C(=O)N(C)C(=O)C2N1N1CCCCC1` (stereo unspecified), the composite z-score in assay [1] is 0.865 (inactive); in the assay on XIP peptide (Xip251-270), 0.708. Also, the z-score in assay [2] is 0.907; in assay [3], -6.35 (inactive); in assay [4] it was 0.687 (inactive); in assay [5], 0.562 (inactive).

Consider `O=c1cccc(-c2ccccc2C(F)(F)F)o1`, for which the composite z-score was -0.808 (inactive) in assay [1] and -0.597 with XIP peptide (Xip251-270). Besides, the z-score was 1.58 in assay [2], -1.43 (inactive) in assay [3], -0.968 (inactive) in assay [4] and -1.66 (inactive) in assay [5].

Take `CC#CCO[Si](C#CCCCCCC)(C(C)C)C(C)C`: the composite z-score in assay [1] is -0.0884 (inactive); with XIP peptide (Xip251-270), 0.938. For the same compound, the z-score in assay [2] was -1.23; in assay [3] it was -2 (inactive); in assay [4] it was -0.156 (inactive); in assay [5], 0.0743 (inactive).

For the compound `O=C1OCCC=C[C@H]2OC34C=CCN(c5ccc(Cl)cc5)C(=O)[C@H]3N(CCO)C(=O)[C@@H]4C12` (stereo partly specified), the values for the composite z-score (in assay [1]; with XIP peptide (Xip251-270)) were -0.379 (inactive) and 0.561, respectively. In addition, the z-score in assay [2] is -0.136; in assay [3], -5.37 (inactive); in assay [4], -0.399 (inactive); in assay [5], -0.576 (inactive).

As to `C=C(CCCC)C(=O)CC[C@H](OC(C)=O)c1ccccc1OCCO`, the composite z-score in assay [1] was 0.551 (inactive); with XIP peptide (Xip251-270), 0.439. For the same compound, the z-score in assay [2] is -2.52; in assay [3] it was -5.49 (inactive); in assay [4], -0.384 (inactive); in assay [5] it was 0.126 (inactive).

Consider `CCCCN1CC=CC23O[C@@H]4C=CCOC(=O)[C@@H]4[C@H]2C(=O)N(C(CO)C(C)C)[C@@H]3C1=O` (stereo partly specified), for which the composite z-score in assay [1] is -0.332 (inactive); in the assay on XIP peptide (Xip251-270) it was -0.186. Further, the z-score was -0.156 in assay [2], -5.09 (inactive) in assay [3], 0.216 (inactive) in assay [4] and 0.118 (inactive) in assay [5].

`[N-]=[N+]=NCc1ccccc1C[C@]1(C(=O)NCc2ccccc2)N=C(c2ccc(OCCCO)cc2)O[C@H]1c1ccccc1CN=[N+]=[N-]`: the composite z-score in assay [1] was 0.99 (inactive); in the assay on XIP peptide (Xip251-270), 0.628. The z-score in assay [2] was -2.24; in assay [3] it was 4.04 (inactive); in assay [4], -0.347 (inactive); in assay [5] it was 0.0031 (inactive).

On to `CC(C)N1CC=CC23O[C@@H]4C=CCCOC(=O)C4[C@H]2C(=O)N(CCCCCO)[C@@H]3C1=O` (stereo partly specified), for which the composite z-score is 0.192 (inactive) in assay [1] and -0.386 in the assay on XIP peptide (Xip251-270). Also, the z-score in assay [2] was 0.263; in assay [3] it was -3.86 (inactive); in assay [4] it was -0.389 (inactive); in assay [5], 0.0936 (inactive).

In the case of `NC(=O)NCC#Cc1ccc2c(c1)[C@]1(C(=O)N2)[C@H](C(=O)N2CCCCCCC2)[C@H]2C(=O)O[C@H](c3ccccc3)[C@H](c3ccccc3)N2[C@@H]1c1ccc(O)cc1`, the composite z-score in assay [1] was 0.123 (inactive); in the assay on XIP peptide (Xip251-270) it was 0.833. The z-score in assay [2] was 0.285; in assay [3], -0.376 (inactive); in assay [4], 0.0378 (inactive); in assay [5], -0.144 (inactive).

With `CN(C)CCCC[C@@H]1NC(=O)[C@H]2C[C@@H](C(=O)NCc3ccc(F)cc3)[C@@H](c3ccc(O)cc3)N2C1=O`, the composite z-score in assay [1] is 2.07 (inactive); in the assay with XIP peptide (Xip251-270), 0.934. Further, the z-score in assay [2] is -0.057; in assay [3] it was -1.36 (inactive); in assay [4], 0.806 (inactive); in assay [5], 1.32 (inactive).

Regarding `C=CCN1C(=O)[C@]2(O[C@H](CCO)[C@@H]([Si](C)(C)c3ccc(OC)cc3)[C@@H]2C)c2ccccc21`, the values for the composite z-score (in assay [1]; in the assay with XIP peptide (Xip251-270)) were 0.0965 (inactive) and 0.193, respectively. Besides, the z-score in assay [2] was -2.31; in assay [3] it was -6.69 (inactive); in assay [4], -1.17 (inactive); in assay [5] it was -1.58 (inactive).

As to `Cc1c(NC(=O)/C(C#N)=C/c2ccc(Cl)cc2)c(=O)n(-c2ccccc2)n1C`, the composite z-score in assay [1] is 0.773 (inactive); with XIP peptide (Xip251-270), 0.876. Moreover, the z-score is 0.468 in assay [2], -3.94 (inactive) in assay [3], -0.0496 (inactive) in assay [4] and -0.246 (inactive) in assay [5].

As to `CN1C(=O)[C@]2(CCS(=O)(=O)c3ccccc3)N=C(c3ccc(OCCCO)cc3)O[C@@H]2c2ccccc21`, the composite z-score in assay [1] was 2.2 (inactive); with XIP peptide (Xip251-270) it was 0.897. For the same compound, the z-score in assay [2] is -2.32; in assay [3], -5.03 (inactive); in assay [4] it was -0.122 (inactive); in assay [5], 0.271 (inactive).

As to `C=CC[C@@]1(C(=O)N(C)C)N=C(c2ccc(OCCCO)cc2)O[C@@H]1c1ccccc1`, the composite z-score in assay [1] was 0.98 (inactive); in the assay with XIP peptide (Xip251-270), 0.425. Moreover, the z-score in assay [2] was -0.76; in assay [3], -6.79 (inactive); in assay [4], 0.343 (inactive); in assay [5] it was 0.0811 (inactive).

As to `C=C(COC)C(=O)CC[C@@H](OC(C)=O)c1ccc(OCCO)cc1`, the composite z-score was 1.61 (inactive) in assay [1] and 0.779 in the assay on XIP peptide (Xip251-270). For the same compound, the z-score is -0.964 in assay [2], -4.63 (inactive) in assay [3], 0.0887 (inactive) in assay [4] and 0.241 (inactive) in assay [5].

For the compound `NCCCC[C@@H]1NC(=O)[C@H]2C[C@@H](C(=O)NCc3ccc(F)cc3)[C@@H](c3cccc(OCCO)c3)N2C1=O`, the composite z-score in assay [1] was 0.752 (inactive); with XIP peptide (Xip251-270), 0.837. Moreover, the z-score in assay [2] was 0.0979; in assay [3] it was 5.72 (inactive); in assay [4] it was -0.281 (inactive); in assay [5], -0.45 (inactive).

With `COC(=O)Cn1c(C(=O)N(C)C)cc2c1C[C@H]1CN(C(=O)c3ccccc3)[C@@](Cc3ccc(OC)cc3)(C(=O)OC)[C@@H]21`, the composite z-score was 1.28 (inactive) in assay [1] and 0.59 with XIP peptide (Xip251-270). Besides, the z-score in assay [2] was -1.62; in assay [3], -5.22 (inactive); in assay [4], 0.0109 (inactive); in assay [5] it was 0.295 (inactive).

As for `COc1ccc([Si](C)(C)[C@@H]2[C@@H](CC(=O)N(CCO)Cc3ccccc3)O[C@]3(C(=O)N(Cc4ccc(N5CCC5=O)cc4)c4ccccc43)[C@H]2C)cc1`, the composite z-score is 3.33 (inactive) in assay [1] and 0.443 with XIP peptide (Xip251-270). For the same compound, the z-score in assay [2] was -0.767; in assay [3], -1.08 (inactive); in assay [4], 0.366 (inactive); in assay [5] it was 0.971 (inactive).

Turning to `O=C(NCC(F)(F)F)[C@@H]1c2ccccc2C(=O)N(CC23CC4CC(CC(C4)C2)C3)[C@H]1c1ccc(CO)cc1`, the composite z-score is 0.35 (inactive) in assay [1] and 0.586 in the assay on XIP peptide (Xip251-270). Further, the z-score in assay [2] is -2.24; in assay [3], -4.02 (inactive); in assay [4], -0.254 (inactive); in assay [5], -0.371 (inactive).
